Test in all cases: qHTS profiling for inhibitors of Plasmodium falciparum proliferation (AID 504749); also: nearly all actives have a fitted effect of over 60% in size
Conditions in all cases: P. falciparum in erythrocytes, SYBR Green DNA, 72 h; series mostly up to 28.7 µM
In general terms: Quantitative high-throughput screening tests each substance at several concentrations.

One experiment concerns ECU. The method in brief:
(§1)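 P. falciparum-infected erythrocytes (0.3% parasitemia, 2.5% hematocrit) incubated with compound 72 h at 37 C, 5% CO2. Parasite DNA detected by SYBR Green after lysis, overnight at room temperature; normalised to 0.29 uM artemisinin and DMSO.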

Another experiment concerns FAB9. The method in brief: as §1
The subject of another experiment is GB4. The method in brief:
as §1

The next experiment deals with HB3. The method in brief:
as §1

For a further experiment, the system named is ICS. The method in brief:
as §1

The subject of the next experiment is JCK. The method in brief: as §1
In another experiment the test system is N140. The method in brief: as §1
Another experiment relates to P93_24. The method in brief:
as §1

The test system of a further experiment is P94_40. The method in brief: as §1
Another experiment concerns PAD. The method in brief: as §1

Results filed as inconclusive are left out. The source made the active and inactive calls. Calls follow the shape of the dose curve; as a rule, active = well fitted inhibition curve with a large enough effect; inconclusive = small, poorly fitted or top-dose-only effect; inactive = flat fitted curve, though single readings scatter.
Potency is read from the fitted curve at half-maximal effect.

On to `O=C(O)CP(=O)(O)O`, for which the Potency result in the experiment with ECU, in the experiment on FAB9, in the experiment on GB4, in the experiment on HB3, in the experiment with ICS and in the experiment on JCK was “inactive” throughout. The Potency result with N140, in the experiment on P93_24, in the experiment with P94_40 and with PAD was “inactive” in each case.
On to `CCN(CC)CCCN(c1ccccc1)C1Cc2ccccc2C1`, for which the Potency is 3.98 µM (active) in the experiment on ECU; 5.62 µM (active) in the experiment on FAB9; 6.01 µM (active) in the experiment with GB4; 11.2 µM (active) with HB3; 3.55 µM (active) with ICS; 11.2 µM (active) with JCK. For the same compound, the Potency with N140 was 5.01 µM (active); in the experiment on P93_24, 4.47 µM (active); with P94_40, 5.01 µM (active); with PAD it was 4.47 µM (active).
Consider `CN(C)C(=O)Oc1cccc([N+](C)(C)C)c1`, for which the Potency result in the experiment on ECU, with FAB9, in the experiment on GB4, in the experiment on HB3, in the experiment on ICS and in the experiment with JCK was “inactive” in each case. Moreover, the Potency result in the experiment on N140, in the experiment with P93_24, with P94_40 and with PAD was “inactive” throughout.
`CN(C)C(=O)Oc1ccc[n+](C)c1`: the Potency result in the experiment with ECU, in the experiment with FAB9, in the experiment on GB4, in the experiment with HB3, with ICS and in the experiment with JCK was “inactive” throughout. The Potency entry with N140, with P93_24, in the experiment with P94_40 and with PAD was “inactive” each time.
As to `CC(=O)Nc1nnc(S(N)(=O)=O)s1`, the Potency result in the experiment on ECU, in the experiment with FAB9, in the experiment on GB4, in the experiment with HB3, in the experiment with ICS and in the experiment on JCK was “inactive” in each case. Further, the Potency entry in the experiment with N140, in the experiment on P93_24, in the experiment on P94_40 and in the experiment with PAD was “inactive” in each case.
In the case of `NC(Cc1ccc(Cl)cc1)C(=O)O` (stereo unspecified), the Potency result in the experiment with ECU, in the experiment on FAB9, with GB4, in the experiment on HB3, in the experiment with ICS and in the experiment with JCK was “inactive” throughout. Moreover, the Potency entry in the experiment with N140, in the experiment on P93_24, in the experiment with P94_40 and in the experiment with PAD was “inactive” in each case.
As to `CCN1CCc2nc(N)oc2CC1`, the Potency result with ECU, with FAB9, in the experiment on GB4, with HB3, in the experiment with ICS and in the experiment with JCK was “inactive” each time. For the same compound, the Potency result with N140, in the experiment on P93_24, with P94_40 and in the experiment on PAD was “inactive” each time.
Consider `CCCN(CCC)CCc1cccc2c1CC(=O)N2`, for which the Potency entry in the experiment on ECU, in the experiment on FAB9, with GB4, in the experiment with HB3, in the experiment on ICS and with JCK was “inactive” in each case. For the same compound, the Potency result in the experiment with N140, in the experiment with P93_24, in the experiment on P94_40 and with PAD was “inactive” throughout.
For `Nc1ncn([C@@H]2O[C@H](CO)[C@@H](O)[C@H]2O)c(=O)n1`, the Potency entry in the experiment on ECU, with FAB9, in the experiment on GB4, with HB3, with ICS and in the experiment on JCK was “inactive” each time. In addition, the Potency result in the experiment on N140, with P93_24, with P94_40 and in the experiment with PAD was “inactive” throughout.
`C[N+](C)(C)CCCCCCCCCC[N+](C)(C)C`: the Potency in the experiment with ECU was 10 µM (active); in the experiment with FAB9 it was 5.01 µM (active); in the experiment on GB4, 3.01 µM (active); with HB3, 1.58 µM (active); with ICS, 2.24 µM (active); in the experiment on JCK, 11.2 µM (active). For the same compound, the Potency in the experiment on N140 is 2.82 µM (active); in the experiment on P93_24 it was 2.51 µM (active); with P94_40 it was 2.51 µM (active); in the experiment with PAD, 2.24 µM (active).
`CCCCNC(=O)NS(=O)(=O)c1ccc(C)cc1`: the Potency entry in the experiment on ECU, with FAB9, with GB4, with HB3, in the experiment with ICS and with JCK was “inactive” each time. Also, the Potency result with N140, in the experiment with P93_24, with P94_40 and with PAD was “inactive” each time.
As to `Cc1nc2c([nH]1)c(=O)n(C)c(=O)n2Cc1ccco1`, the Potency result with ECU, in the experiment with FAB9, in the experiment on GB4, with HB3, in the experiment on ICS and in the experiment on JCK was “inactive” throughout. In addition, the Potency result in the experiment on N140, with P93_24, in the experiment with P94_40 and with PAD was “inactive” in each case.
As to `CC(N=C(NC#N)Nc1ccncc1)C(C)(C)C` (stereo unspecified), the Potency entry in the experiment on ECU, with FAB9, in the experiment with GB4, with HB3, in the experiment with ICS and in the experiment on JCK was “inactive” in each case. The Potency result in the experiment with N140, in the experiment with P93_24, with P94_40 and in the experiment with PAD was “inactive” throughout.
On to `CCCCCN(CCCCC)C(=O)C(CCC(=O)O)NC(=O)c1ccc(Cl)c(Cl)c1` (stereo unspecified), for which the Potency entry with ECU, with FAB9, in the experiment with GB4, in the experiment with HB3, with ICS and with JCK was “inactive” in each case. The Potency result in the experiment with N140, in the experiment with P93_24, in the experiment with P94_40 and in the experiment with PAD was “inactive” each time.
In the case of `CCN1CCC[C@H]1CNC(=O)c1c(O)c(Cl)cc(Cl)c1OC`, the Potency result with ECU, with FAB9, in the experiment with GB4, in the experiment on HB3, with ICS and with JCK was “inactive” each time. Besides, the Potency entry in the experiment on N140, in the experiment with P93_24, in the experiment with P94_40 and in the experiment on PAD was “inactive” each time.
In the case of `CN1CCN(CC(=O)N2c3ccccc3C(=O)Nc3cccnc32)CC1`, the Potency entry in the experiment on ECU, in the experiment with FAB9, in the experiment with GB4, with HB3, in the experiment on ICS and with JCK was “inactive” throughout. Besides, the Potency entry in the experiment with N140, with P93_24, in the experiment with P94_40 and in the experiment with PAD was “inactive” in each case.
On to `COc1ccc([C@@H]2Sc3ccccc3N(CCN(C)C)C(=O)[C@@H]2OC(C)=O)cc1`, for which the Potency entry in the experiment with ECU, in the experiment with FAB9, with GB4, in the experiment with HB3, in the experiment on ICS and with N140 was “inactive” throughout. In addition, the Potency entry in the experiment with P93_24, with P94_40 and with PAD was “inactive” throughout. The Potency in the experiment with JCK was 10 µM (active).
As for `COCC(=O)O[C@]1(CCN(C)CCCc2nc3ccccc3[nH]2)CCc2cc(F)ccc2[C@@H]1C(C)C`, the Potency is 4.47 µM (active) with ECU; 10 µM (active) in the experiment with FAB9; 0.151 µM (active) in the experiment with GB4; 7.94 µM (active) in the experiment on HB3; 1.78 µM (active) with ICS; 7.94 µM (active) with JCK. Also, the Potency with N140 is 0.562 µM (active); in the experiment with P93_24, 1.58 µM (active); in the experiment with P94_40, 2.82 µM (active); in the experiment with PAD it was 3.55 µM (active).
Take `CCn1ccnc1CC1COc2ccccc2O1` (stereo unspecified): the Potency result in the experiment on ECU, in the experiment on FAB9, with GB4, in the experiment with HB3, in the experiment with ICS and in the experiment with JCK was “inactive” throughout. Moreover, the Potency entry with N140, in the experiment with P93_24, in the experiment with P94_40 and with PAD was “inactive” in each case.
Regarding `CC1=NS(=O)(=O)c2cc(Cl)ccc2N1`, the Potency result with ECU, in the experiment with FAB9, in the experiment on GB4, in the experiment with ICS, in the experiment with N140 and with PAD was “inactive” throughout.
With `CC(=O)[C@]1(O)Cc2c(O)c3c(c(O)c2[C@@H](O[C@H]2C[C@H](N)[C@H](O)[C@H](C)O2)C1)C(=O)c1ccccc1C3=O`, the Potency in the experiment on ECU was 7.94 µM (active); in the experiment on FAB9 it was 11.2 µM (active); with GB4, 4.78 µM (active); with HB3 it was 4.47 µM (active); in the experiment on ICS, 1.78 µM (active); with JCK it was 8.91 µM (active). Moreover, the Potency in the experiment on N140 is 4.47 µM (active); in the experiment with P93_24 it was 4.47 µM (active); with P94_40, 3.16 µM (active); with PAD, 5.01 µM (active).

Values taken from PubChem BioAssay (NCATS).
